The target in test [1] is Lysosomal acid glucosylceramidase (Homo sapiens) (UniProt P04062). The experiment in a line: Glucocerebrosidase-p2 (AID 348; in the data active = potency below about 10 µM; note: potency is the fitted concentration of half-maximal effect). Conditions: purified GBA, blue fluorogenic substrate, 40 min. In outline:
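Normal human glucocerebrosidase (0.2 nM) with blue fluorogenic substrate (80 uM final) in citrate/phosphate pH 5.9 with 10mM sodium taurocholate, 0.01% tween-20; 40 min RT, NaOH/glycine stop; fluorescence Ex 365/Em 440; AC50 from a titration from 0.6 nM upwards.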

Test [2] can be described thus: AP1 Signaling Pathway (AID 357).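 Note: ME-180 reporter cells stimulated with EGF at its EC50 level; % is set by controls: 0 for no effect and ±100 for the full control effect.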 Conditions: ME-180 AP-1-bla reporter, EGF-induced, beta-lactamase ratio, 5 h; at 7.69 µM (top of the series) unless noted. In outline:
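A ratiometric CCF4 readout (405 nm excitation; 460 and 530 nm emission) quantified AP-1-driven beta-lactamase in ME-180 cells after 5 h with compound and EC50 EGF; AC50 values were derived for activators and inhibitors.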

For test [3], the target named is Cytochrome P450 1A2 (Homo sapiens) (UniProt P05177). The experiment in a line: p450-cyp1a2 (AID 410; calls by dose curve; note: potency is the fitted concentration of half-maximal effect;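 for activity change, negative = inhibition: -100% = full effect of reference inhibitor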). Conditions: recombinant CYP1A2, luciferin-ME demethylation, luminescence; series mostly up to 11.4 µM. In outline:
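20nM CYP1A2, 100uM Luciferin-ME (=Km), 100mM KPO4; cpd 10 min RT; +NADPH regen, 60 min RT; stop/detect 20 min; luminescence. Normalized to furafylline 57 uM = full inhibition.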

Test [4] in a line: NFAT Signaling Pathway (AID 444).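 Note: carbachol stimulus at about its EC50 of 1 µM final; % is set by controls: 0 for no effect and ±100 for the full control effect.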 The following applies: Jurkat NFAT-bla M1, carbachol, beta-lactamase ratio, 5 h; at 7.69 µM (top of the series) unless noted. In outline:
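Jurkat cells carrying an NFAT-driven β-lactamase reporter and co-transfected muscarinic M1 receptor were treated with compound plus carbachol (1 uM final, an EC50 level) for 5 h at 37 °C. CCF4 loading followed for 1 h at RT; 460/530 nm ratio gave %activity.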

Test [5] is described as follows: Stat Signaling Pathway (AID 446).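 Note: ME-180 cervical cancer cells given 40 pM IL-6 alongside compound; SIE-controlled beta-lactamase reporter measured as 460/530 nm FRET emission ratio; % is set by controls: 0 for no effect and ±100 for the full control effect.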 Conditions: ME-180 (cervical carcinoma) SIE beta-lactamase reporter, IL-6 stimulated, 5 h; at 7.69 µM (top of the series) unless noted. The procedure, abridged: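 FRET read-out (405 nm excitation, 460/530 nm emission) of a beta-lactamase reporter under a STAT-inducible element in ME-180 cervical carcinoma cells. Cells with compound receive 40 pM IL-6 for 5 h. Values are normalised to AC90 stimulation and AC90 JAK-inhibitor controls.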

The target in test [6] is Glucocorticoid receptor (Homo sapiens) (UniProt P04150). As to the kind of experiment: GR-GFP Redistribution (AID 450;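 active = compounds whose dose series gives a full or clear partial fitted curve of increased nuclear translocation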; note: potency is the fitted concentration of half-maximal effect). Conditions: U2OS GR-GFP nuclear translocation, laser cytometry, 2 h.
Sequence of Glucocorticoid receptor (Homo sapiens) (P04150 whole entry, looked up): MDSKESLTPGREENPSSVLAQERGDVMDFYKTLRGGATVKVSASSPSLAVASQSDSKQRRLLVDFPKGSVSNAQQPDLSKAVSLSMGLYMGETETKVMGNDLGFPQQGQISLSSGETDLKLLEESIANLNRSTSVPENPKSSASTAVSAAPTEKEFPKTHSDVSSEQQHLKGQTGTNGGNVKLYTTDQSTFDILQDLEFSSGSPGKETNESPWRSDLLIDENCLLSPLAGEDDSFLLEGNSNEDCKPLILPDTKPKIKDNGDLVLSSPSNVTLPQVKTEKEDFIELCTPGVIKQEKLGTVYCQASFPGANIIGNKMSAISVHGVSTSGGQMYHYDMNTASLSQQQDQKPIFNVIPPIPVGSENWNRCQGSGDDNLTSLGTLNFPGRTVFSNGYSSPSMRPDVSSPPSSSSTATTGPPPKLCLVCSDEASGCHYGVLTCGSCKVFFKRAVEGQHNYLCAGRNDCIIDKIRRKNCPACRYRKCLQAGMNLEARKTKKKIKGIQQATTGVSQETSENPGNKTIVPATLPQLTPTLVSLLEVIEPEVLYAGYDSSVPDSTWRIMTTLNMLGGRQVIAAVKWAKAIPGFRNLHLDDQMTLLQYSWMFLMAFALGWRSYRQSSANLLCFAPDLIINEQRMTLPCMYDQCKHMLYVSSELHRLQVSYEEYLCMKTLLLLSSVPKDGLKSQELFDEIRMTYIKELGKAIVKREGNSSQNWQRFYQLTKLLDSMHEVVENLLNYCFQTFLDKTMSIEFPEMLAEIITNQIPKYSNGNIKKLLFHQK
The target is the same in test [7]. As to the kind of experiment: GR-EFC Redistribution (AID 451; calls by dose curve; note: potency is the fitted concentration of half-maximal effect). The following applies: CHO-K1 GR-EFC translocation, beta-gal luminescence, 2 h. The procedure, abridged:
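CHO-K1 cells stably expressing nuclear-localized β-gal enzyme acceptor and GR fused C-terminally to the enzyme donor fragment; ligand-driven nuclear translocation restores β-gal by complementation. Compounds titrated up to 46 uM final, 2 h at 37 °C; luminescence read.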

The target in test [8] is Mitogen-activated protein kinase 10 (Mus musculus) (UniProt Q61831). The experiment in a line: JNK3 AlphaScreen Assay (AID 530).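 Note: kinase came from lysate of stimulated human HepG2 cells; % is set by controls: 0 for no effect and ±100 for the full control effect.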 The following applies: JNK3 lysate, c-Jun phosphorylation; series mostly up to 11.4 µM. The procedure, abridged: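 Biotinylated GST-cJun(1-79) served as substrate for JNK3 in HepG2 lysates stimulated with IL-1beta and TNF-alpha. ATP was 10 uM final, pH 7.6. Ser73 phosphorylation was quantified by AlphaScreen (680 nm excitation).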

Test [9] deals with 3',5'-cyclic-AMP phosphodiesterase 4B (Homo sapiens) (UniProt Q07343). As to the kind of experiment: qHTS Assay for Inhibitors of PDE-IV (AID 607; active = well fitted activation curve with a large enough effect in the main read-out, with a control signal flat, not every such curve was filed as active; note: % of control where 0% means no effect). The following applies: HEK293 ACTOne CNG channel cells, membrane potential fluorescence; series mostly up to 22.9 µM. In outline:
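Cell-based read-out of cAMP via a modified cyclic nucleotide-gated channel and membrane potential dye (535/590 nm) in HEK293 cells expressing PDE4 endogenously. Compounds tested up to 22.9 uM final; 100 uM RO 20-1724 reference.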
Background: Quantitative high-throughput screening tests each substance at several concentrations.

The target of test [10] is Cytochrome P450 3A4 (Homo sapiens) (UniProt P08684). As to the kind of experiment: qHTS Assay for Inhibitors and Substrates of Cytochrome P450 3A4 (AID 884; active = well fitted curve in the direction sought with a large enough effect; an effect the other way counts as inactive or inconclusive; note: nearly all actives have a fitted effect of over 50% in size; note: potency is the fitted concentration of half-maximal effect). Conditions: recombinant CYP3A4, Luciferin-PPXE luminescence; series mostly up to 57.1 µM. In outline:
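Luminescent readout of luciferin produced by CYP3A4 (20 nM) dealkylation of Luciferin-PPXE, 25 uM (its KM). NADPH-driven reaction ran 60 min at RT after 10 min compound preincubation; data scaled to 57 uM ketoconazole as 100% inhibition.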

For test [11] the target is unchanged. As to the kind of experiment: qHTS Assay for Activators of Cytochrome P450 3A4 (AID 885; active = well fitted curve in the direction sought with a large enough effect; an effect the other way counts as inactive or inconclusive; note: nearly all actives have a fitted effect of over 65% in size). The following applies: recombinant CYP3A4, Luciferin-PPXE luminescence, 60 min; series mostly up to 11.4 µM. The procedure, abridged: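 Luminescent readout of luciferin formed from 25 uM Luciferin-PPXE (KM level) by 20 nM CYP3A4 in 200 mM KPO4, with 60 min NADPH-driven reaction at room temperature after 10 min compound exposure. Ketoconazole (57 uM) defined 100% inhibition.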

The target in test [12] is Cytochrome P450 2C9 (Homo sapiens) (UniProt P11712). As to the kind of experiment: qHTS Assay for Inhibitors and Substrates of Cytochrome P450 2C9 (AID 883; active = well fitted curve in the direction sought with a large enough effect; an effect the other way counts as inactive or inconclusive; note: nearly all actives have a fitted effect of over 60% in size; note: potency is the fitted concentration of half-maximal effect). The following applies: recombinant CYP2C9, luciferin-H luminescence, 60 min; series mostly up to 11.4 µM. The procedure, abridged:
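Human CYP2C9 (10nM) hydroxylated Luciferin-H (100uM, at its KM) to luciferin in 25mM KPO4. Compound was preincubated 10 min at 37C, then NADPH regeneration started a 60 min reaction at 37C. Luminescence was read after detection reagent, normalized to 57uM sulphaphenazole.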

Test [13] has as its target Cytochrome P450 2D6 (Homo sapiens) (UniProt P10635). As to the kind of experiment: qHTS Assay for Inhibitors and Substrates of Cytochrome P450 2D6 (AID 891; active = well fitted curve in the direction sought with a large enough effect; an effect the other way counts as inactive or inconclusive; note: nearly all actives have a fitted effect of over 60% in size; note: potency is the fitted concentration of half-maximal effect). The following applies: recombinant CYP2D6, luciferin-ME EGE luminescence; series mostly up to 11.4 µM. In outline: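 Luminescent read-out of luciferin formed by 5 nM human CYP2D6 demethylating 30 uM Luciferin-ME EGE (Km level) over 60 min at room temperature after NADPH regeneration addition. Data normalized to full inhibition by 1.43 uM quinidine.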

The target of test [14] is Cytochrome P450 2C19 (Homo sapiens) (UniProt P33261). As to the kind of experiment: qHTS Assay for Inhibitors and Substrates of Cytochrome P450 2C19 (AID 899; active = well fitted curve in the direction sought with a large enough effect; an effect the other way counts as inactive or inconclusive; note: nearly all actives have a fitted effect of over 60% in size; note: potency is the fitted concentration of half-maximal effect). The following applies: recombinant CYP2C19, luciferin-H EGE luminescence; series mostly up to 11.4 µM. In outline: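 Human CYP2C19 (5nM) with Luciferin-H EGE at 10uM (its KM) in 50mM KPO4 was preincubated with compound for 10 min at 37C. NADPH regeneration started a 60 min 37C reaction. Luciferin was read by luminescence, normalized to 57uM ketoconazole.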
Sequence of Cytochrome P450 2C19 (Homo sapiens) (P33261 whole entry, looked up): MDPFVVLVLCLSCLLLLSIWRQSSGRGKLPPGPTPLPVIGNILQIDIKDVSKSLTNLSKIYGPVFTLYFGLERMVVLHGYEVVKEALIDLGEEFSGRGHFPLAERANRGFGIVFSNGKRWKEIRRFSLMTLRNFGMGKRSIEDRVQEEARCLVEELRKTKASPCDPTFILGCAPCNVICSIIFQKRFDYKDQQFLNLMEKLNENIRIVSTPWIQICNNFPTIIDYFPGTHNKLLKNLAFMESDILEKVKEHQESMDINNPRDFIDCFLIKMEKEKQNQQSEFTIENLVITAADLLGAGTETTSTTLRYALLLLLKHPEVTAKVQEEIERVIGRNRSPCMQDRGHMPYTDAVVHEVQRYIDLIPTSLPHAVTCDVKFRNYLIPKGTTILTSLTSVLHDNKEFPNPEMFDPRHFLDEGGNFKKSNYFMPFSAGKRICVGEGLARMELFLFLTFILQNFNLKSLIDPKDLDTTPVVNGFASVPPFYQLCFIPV

Unmarked numbers belong to inactive results. Records with an inconclusive call do not appear. Active and inactive are the calls of the source. Unless noted, calls come from the whole dose curve; as a rule, active = well fitted curve in either direction with a large enough effect (not every such curve was filed as active); inconclusive = small, poorly fitted or top-dose-only effect, or another doubt; inactive = flat fitted curve, though single readings scatter. A value given as a limit tells only on which side of the number the result lay.

In PubChem BioAssay (NCATS) one finds Potency, activity change, negative = inhibition and activity, negative = inhibition data, which are given here for seven compounds.

Sequence of Cytochrome P450 2D6 (Homo sapiens) (P10635 whole entry, looked up): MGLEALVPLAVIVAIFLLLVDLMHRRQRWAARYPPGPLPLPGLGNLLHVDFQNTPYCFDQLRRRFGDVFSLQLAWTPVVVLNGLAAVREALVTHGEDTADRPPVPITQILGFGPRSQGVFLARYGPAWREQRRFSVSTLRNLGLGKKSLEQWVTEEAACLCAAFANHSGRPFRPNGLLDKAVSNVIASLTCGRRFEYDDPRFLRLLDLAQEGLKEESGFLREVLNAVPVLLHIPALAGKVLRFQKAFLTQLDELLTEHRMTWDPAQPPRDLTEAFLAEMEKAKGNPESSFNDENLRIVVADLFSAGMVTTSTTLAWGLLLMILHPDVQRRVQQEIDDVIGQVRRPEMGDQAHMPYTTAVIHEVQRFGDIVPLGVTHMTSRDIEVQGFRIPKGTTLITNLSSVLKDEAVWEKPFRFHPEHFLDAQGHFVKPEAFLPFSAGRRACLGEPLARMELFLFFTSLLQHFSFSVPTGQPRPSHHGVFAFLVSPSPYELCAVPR
Sequence of Cytochrome P450 1A2 (Homo sapiens) (P05177 whole entry, looked up): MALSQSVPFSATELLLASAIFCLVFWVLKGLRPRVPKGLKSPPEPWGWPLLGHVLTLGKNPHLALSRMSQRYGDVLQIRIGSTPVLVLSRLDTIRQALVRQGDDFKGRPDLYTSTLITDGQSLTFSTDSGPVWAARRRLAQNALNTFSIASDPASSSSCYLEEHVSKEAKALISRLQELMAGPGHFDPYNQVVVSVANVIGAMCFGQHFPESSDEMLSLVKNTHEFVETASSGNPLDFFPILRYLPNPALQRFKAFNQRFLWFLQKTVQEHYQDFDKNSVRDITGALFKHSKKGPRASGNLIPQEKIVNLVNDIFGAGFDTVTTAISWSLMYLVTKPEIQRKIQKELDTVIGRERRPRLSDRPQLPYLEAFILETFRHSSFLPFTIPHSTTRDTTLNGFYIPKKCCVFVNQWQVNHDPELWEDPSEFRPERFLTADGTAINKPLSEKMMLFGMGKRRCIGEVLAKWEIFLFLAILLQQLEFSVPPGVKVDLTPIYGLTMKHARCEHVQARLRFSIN
Sequence of Lysosomal acid glucosylceramidase (Homo sapiens) (P04062 whole entry, looked up): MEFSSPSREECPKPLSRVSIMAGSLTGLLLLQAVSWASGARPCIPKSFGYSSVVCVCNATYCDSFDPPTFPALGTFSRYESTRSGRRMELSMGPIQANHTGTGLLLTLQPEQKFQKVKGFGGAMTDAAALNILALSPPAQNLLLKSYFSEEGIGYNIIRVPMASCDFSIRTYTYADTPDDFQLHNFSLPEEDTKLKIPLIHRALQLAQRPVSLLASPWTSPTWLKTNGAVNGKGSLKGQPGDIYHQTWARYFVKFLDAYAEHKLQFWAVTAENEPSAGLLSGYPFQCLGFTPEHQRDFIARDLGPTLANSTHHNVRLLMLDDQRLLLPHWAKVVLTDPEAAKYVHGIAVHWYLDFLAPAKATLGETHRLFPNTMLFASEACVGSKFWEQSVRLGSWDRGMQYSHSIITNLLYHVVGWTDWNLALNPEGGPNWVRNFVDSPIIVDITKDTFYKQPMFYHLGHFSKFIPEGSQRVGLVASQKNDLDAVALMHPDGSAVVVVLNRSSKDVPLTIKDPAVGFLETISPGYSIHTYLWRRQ
Sequence of Cytochrome P450 2C9 (Homo sapiens) (P11712 whole entry, looked up): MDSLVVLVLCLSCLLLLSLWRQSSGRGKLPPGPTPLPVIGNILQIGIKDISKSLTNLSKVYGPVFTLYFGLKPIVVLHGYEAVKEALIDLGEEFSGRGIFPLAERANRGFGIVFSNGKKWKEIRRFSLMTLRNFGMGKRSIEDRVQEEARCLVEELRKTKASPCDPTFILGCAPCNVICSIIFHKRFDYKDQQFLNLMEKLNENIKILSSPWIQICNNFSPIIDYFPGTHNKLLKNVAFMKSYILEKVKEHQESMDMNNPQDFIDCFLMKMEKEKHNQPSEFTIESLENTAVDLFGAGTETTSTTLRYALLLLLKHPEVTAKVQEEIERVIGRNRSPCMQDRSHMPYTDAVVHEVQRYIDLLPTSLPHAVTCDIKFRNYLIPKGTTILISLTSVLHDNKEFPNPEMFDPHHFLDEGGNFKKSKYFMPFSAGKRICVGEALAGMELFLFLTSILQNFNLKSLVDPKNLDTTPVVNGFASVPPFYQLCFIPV
Sequence of 3',5'-cyclic-AMP phosphodiesterase 4B (Homo sapiens) (Q07343 whole entry, looked up): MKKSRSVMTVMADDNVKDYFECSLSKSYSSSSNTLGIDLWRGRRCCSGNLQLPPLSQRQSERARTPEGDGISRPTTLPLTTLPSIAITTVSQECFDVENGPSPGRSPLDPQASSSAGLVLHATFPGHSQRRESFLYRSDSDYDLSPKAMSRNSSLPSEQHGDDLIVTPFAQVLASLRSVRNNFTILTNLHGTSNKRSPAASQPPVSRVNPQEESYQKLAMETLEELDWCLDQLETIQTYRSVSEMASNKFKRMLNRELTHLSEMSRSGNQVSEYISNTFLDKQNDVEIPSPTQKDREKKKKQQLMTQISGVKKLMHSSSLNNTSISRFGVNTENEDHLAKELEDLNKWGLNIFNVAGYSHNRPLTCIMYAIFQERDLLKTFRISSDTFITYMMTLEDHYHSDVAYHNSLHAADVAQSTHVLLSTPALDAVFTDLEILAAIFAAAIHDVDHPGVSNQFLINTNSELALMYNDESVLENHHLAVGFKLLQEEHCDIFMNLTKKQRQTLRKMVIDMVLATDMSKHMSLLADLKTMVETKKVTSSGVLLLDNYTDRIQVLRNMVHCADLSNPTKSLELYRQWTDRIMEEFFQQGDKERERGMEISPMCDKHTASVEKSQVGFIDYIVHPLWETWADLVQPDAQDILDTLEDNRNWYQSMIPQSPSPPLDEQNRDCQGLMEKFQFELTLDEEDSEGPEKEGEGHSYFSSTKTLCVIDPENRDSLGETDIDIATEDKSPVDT
Sequence of Cytochrome P450 3A4 (Homo sapiens) (P08684 whole entry, looked up): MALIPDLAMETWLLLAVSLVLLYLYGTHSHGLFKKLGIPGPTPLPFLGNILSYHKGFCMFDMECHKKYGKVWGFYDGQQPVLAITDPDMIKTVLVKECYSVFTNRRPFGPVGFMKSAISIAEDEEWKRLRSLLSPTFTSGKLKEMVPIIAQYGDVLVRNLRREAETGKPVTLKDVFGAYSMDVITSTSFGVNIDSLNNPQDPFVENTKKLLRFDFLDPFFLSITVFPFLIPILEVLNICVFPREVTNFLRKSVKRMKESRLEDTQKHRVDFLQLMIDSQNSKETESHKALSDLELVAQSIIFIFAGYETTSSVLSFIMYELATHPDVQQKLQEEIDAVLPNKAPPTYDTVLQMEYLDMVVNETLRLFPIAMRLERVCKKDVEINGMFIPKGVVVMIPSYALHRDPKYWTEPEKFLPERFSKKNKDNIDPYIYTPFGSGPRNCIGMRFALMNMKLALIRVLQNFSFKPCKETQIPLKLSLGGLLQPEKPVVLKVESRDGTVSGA

For the compound `NNC(=O)[C@@H](O)[C@H](O)[C@H](O)CO`, the Potency in test [1] is above 11.4 µM; in test [6] it was above 46 µM; in test [7], above 9.22 µM. Further, the activity change, negative = inhibition in [2] is 2.85%; in test [4] it was 10.5%. The Potency entry in [3], in [8] and in [9] was “inactive” each time. In [5], the activity, negative = inhibition was 2.62%.

With `C[C@H](CN(C)C)C(=O)c1ccccc1C(=O)O`, the Potency in test [1] was above 11.4 µM; in test [6], above 46 µM; in test [7], above 9.22 µM. In addition, the activity change, negative = inhibition in [2] is -1.25%; in test [4] it was -1.83%. Besides, the Potency result in test [3], in test [8] and in test [9] was “inactive” throughout. The activity, negative = inhibition in [5] is 14.8%.

Consider `COc1cc(Cl)c(CC(=O)c2c[nH]c3ccccc23)cc1OC`, for which the Potency is above 11.4 µM in [1]; 1 µM (active) in test [3]; above 46 µM in test [6]; above 9.22 µM in test [7]; 2.51 µM (active) in test [10]. Besides, the activity change, negative = inhibition is -19.9% in [2] and 26.5% in [4]. The activity, negative = inhibition in test [5] was -15.8%. Besides, the Potency entry in test [8], in test [9] and in test [11] was “inactive” in each case.

As for `Oc1ccc(Cc2nccc3cc(O)c(O)cc23)cc1O`, the Potency is above 11.4 µM in test [1]; 5.01 µM (active) in test [3]; above 46 µM in test [6]; above 9.22 µM in test [7]; 1.26 µM (active) in test [13]. For the same compound, the activity change, negative = inhibition in [2] was -6.37%; in test [4], 7.28%. Also, in [5], the activity, negative = inhibition is -2.43%. The Potency entry in test [8], in test [9] and in test [12] was “inactive” each time.

For the compound `S=C1N[C@H](c2ccccc2)N[C@H](c2ccccc2)S1`, the Potency was above 11.4 µM in [1]; 3.16 µM (active) in test [3]; above 46 µM in test [6]; above 9.22 µM in [7]; 2 µM (active) in test [12]; 3.98 µM (active) in test [13]. In test [14], the Potency is 3.98 µM (active). In addition, the figures for the activity change, negative = inhibition in [2] and in [4] were -0.71% and -21.2%, respectively. In [5], the activity, negative = inhibition was -1.19%. Besides, the Potency entry in test [8], in test [9] and in [11] was “inactive” each time.

Turning to `N#CNC(N)=Nc1ccc(Cl)cc1`, the Potency in test [1] was above 11.4 µM; in test [3], 3.98 µM (active); in [6] it was above 46 µM; in [7], above 9.22 µM. Further, the results for the activity change, negative = inhibition in test [2], in test [4] and in [10] were 5.32%, 2.31% and -49.7% [at 11.4 µM], respectively. Further, the activity, negative = inhibition in [5] is -1.86%. Also, the Potency entry in [8], in [9], in test [12], in test [13] and in [14] was “inactive” each time.

With `O=C(O)CC(CC(=O)O)n1cccc1`, the values for the Potency in test [1], in test [6] and in test [7] were above 11.4 µM, above 46 µM and above 9.22 µM, respectively. In addition, the activity change, negative = inhibition was 5.34% in test [2], 8.97% in test [4] and -36.6% [at 11.4 µM] in [10]. For the same compound, the Potency entry in test [3], in test [8], in test [9], in test [12], in test [13] and in [14] was “inactive” each time. Moreover, the activity, negative = inhibition in test [5] is -7.74%.
